Source: PubChem BioAssay (National Center for Advancing Translational Sciences (NCATS))
Most compounds without a hit are left out; they make up all but 9% or so of the library.
ALDH1A1 block = inhibitors of human aldehyde dehydrogenase 1A1; P00352; Purified ALDH1A1, NADH fluorescence, propionaldehyde substrate; Potency, µM (top dose mostly 75.3 µM), without a hit: at the highest dose activity, negative = inhibition, hits mostly inhibitors; 7.3% of 220,000 active;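 also: potency is read from the fitted curve at half-maximal effect; plate controls were no enzyme wells and a reference inhibitor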
Target sequence (P00352 whole entry, looked up): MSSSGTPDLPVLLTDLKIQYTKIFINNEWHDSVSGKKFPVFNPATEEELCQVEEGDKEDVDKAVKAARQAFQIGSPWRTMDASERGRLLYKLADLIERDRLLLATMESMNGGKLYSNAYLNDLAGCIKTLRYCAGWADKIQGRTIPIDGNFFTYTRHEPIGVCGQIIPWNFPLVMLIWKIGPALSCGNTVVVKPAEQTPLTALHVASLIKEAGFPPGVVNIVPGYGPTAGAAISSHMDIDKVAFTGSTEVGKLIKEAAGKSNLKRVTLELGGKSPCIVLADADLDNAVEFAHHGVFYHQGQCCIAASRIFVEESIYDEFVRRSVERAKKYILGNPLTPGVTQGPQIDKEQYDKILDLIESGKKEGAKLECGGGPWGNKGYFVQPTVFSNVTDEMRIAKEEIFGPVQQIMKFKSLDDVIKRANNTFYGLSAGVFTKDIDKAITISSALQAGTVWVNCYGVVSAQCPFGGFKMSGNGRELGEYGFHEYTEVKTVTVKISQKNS
IMPase cell inh = IMPase inhibition in cells. P97697. CHO-M1 cells, IP1 accumulation, HTRF TR-FRET ratio. inhibition (IP1 accumulation), % at 46.1 µM. 120,000 tested, under 10 active. AID 901; active = well fitted curve in the direction sought with a large enough effect in the signal ratio, not every such curve was filed as active; inconclusive = small, poorly fitted or top-dose-only effect, or a change in a side signal; inactive = no such curve, though single readings can be large or run the other way; the % refers to the signal ratio;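 also: cells stimulated with carbachol in lithium chloride buffer; plate controls were DMSO basal wells for no effect and reference inhibitor wells for full effect; higher means more IMPase inhibition seen as more IP1 and lower FRET ratio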
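Elevated IP1 in lysates lowers TR-FRET signal (665/620 ratio and 620 channel reported). Cells were CHO-M1, given carbachol (50 uM as added) plus 50mM LiCl, pH 7.4, 30 min, 37C; compounds titrated up to 46 uM; AC50 by Hill equation.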
HPGD block = HPGD (human) dehydrogenase inhibition; P15428; purified HPGD, NADH fluorescence kinetic, PGE2 substrate; Potency, µM, for inactives: top-dose activity change, negative = inhibition, most hits filed as inhibitors; 4.3% of 150,000 active; also: potency is read from the fitted curve at half-maximal effect
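NADH formation kinetics: reaction with 30 uM PGE2 and 1 mM NAD+ (final), 20 nM enzyme, Tris-HCl pH 8 with Tween 20, after 15 min compound preincubation at room temperature. Fluorescence change, last versus first of five reads.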
The depositor's hits bear a star; u = inconclusive; x = no result given; [ ] = another dose, or the depositor's remark. Unless noted, calls follow the shape of the dose curve; as a rule, active = well fitted inhibition curve with a large enough effect (not every such curve was filed as active); inconclusive = small, poorly fitted or top-dose-only effect, or another doubt; inactive = no such curve, though single readings can be large or run the other way. Unless noted, % is scaled to controls: 0 for no effect and ±100 for the full control effect.

SMILES	ALDH1A1 block	IMPase cell inh	HPGD block
O=c1[nH]n(CC2COC3(CCCCC3)O2)c(=O)c2ccccc12 (stereo unspecified)	13µM*	-6	-18%
COc1ccc2oc(=O)c(C(=O)Nc3ccc(C(=O)O)cc3)cc2c1	x	-5	x
C#CCN1C(=O)S/C(=C/c2cc(C)n(CC)c2C)C1=O	7.5µM*	-4	x
CCOc1ccc(NC(=O)CSc2nc3[nH]ncc3c(=O)n2-c2ccccc2OC)cc1	8.9µM*	x	-9%
Cc1[nH]nc2c1C(c1cc(Br)cs1)C(C#N)=C(N)O2 (stereo unspecified)	-14%	x	-25%
COc1ccccc1-c1oc2ccccc2c(=O)c1O	u	-2	u
O=C(NCc1ccco1)c1cccc(NS(=O)(=O)c2ccccc2F)c1	3.5µM*	x	-15%
Cn1cccc1Cc1nnc(SCC(=O)Nc2ccc(Cl)cc2)n1-c1ccc(F)cc1	u	5	-11%
CC1(c2ccccc2)NC(=O)N(CC(=O)NC(=O)NC2CCCC2)C1=O (stereo unspecified)	13µM*	5	-10%
O=C(Nc1ccc(Cl)cc1Cl)c1cccc(N2C(=O)C=CC2=O)c1	12%	4	-3%
CCCCC(CCC(=O)Nc1ccc(C(=O)OC)cc1)C(=O)O (stereo unspecified)	6%	1	-7%
COc1cc2c(=O)n(Cc3ccco3)c(=O)n(CC(=O)c3cccc(Br)c3)c2cc1OC	1.1µM*	3	-6%
COc1cc2c(cc1OC)CN(C(C)C(=O)Nc1ccc(NC(C)=O)cc1)CC2 (stereo unspecified)	-3%	-2	-1%
CC(C)(C)C(=O)NC1(C(F)(F)F)C(=O)Nc2c1c(=O)[nH]c(=O)n2-c1ccccc1 (stereo unspecified)	x	0	x
CN(C)c1nc(N(C)C)nc(N(C#N)CN2C(=O)c3ccccc3S2(=O)=O)n1	20µM*	x	x
C=CCSc1nnc(NC(=O)CSc2nc(CCC)cc(=O)[nH]2)s1	-1%	4	20µM*
Cc1nc2cnc(Nc3ccccc3)nc2n(C2CC2)c1=O	3%	x	x
Cc1ccc(N(C(=O)Cc2c[nH]c3ccccc23)C(C(=O)NC2CCCCC2)c2ccco2)cc1 (stereo unspecified)	-6%	0[1.84 µM]	-6%
O=C(CC(Sc1ccccc1)c1cccs1)c1ccco1 (stereo unspecified)	u	-7	-25%
CCCN1C(=O)SC(CC(=O)Nc2ccccc2C)C1=O (stereo unspecified)	10µM*	-4	-3%
CC1CN=C(N(C(=O)Nc2ccccc2)c2ccc(S(=O)(=O)N3CCOCC3)cc2)S1 (stereo unspecified)	11%	-1	20µM*
CC(C)c1ccc(S(=O)(=O)Nc2cc3c(cc2NCc2ccccc2)n(C)c(=O)n3C)cc1	x	-2	x
COC(=O)C1CC(=O)c2ccsc2C1 (stereo unspecified)	5%	x	-1%
CCOC(=O)Cc1[nH]nc2c1C(c1ccsc1)C(C#N)=C(N)O2 (stereo unspecified)	-5%	x	x
Cn1c(=O)[nH]c(=O)c2c1nc(CN1CCN(c3ccccc3F)CC1)n2CCCc1ccccc1	3.2µM*	-2	7%
SMILES	ALDH1A1 block	IMPase cell inh	HPGD block
O=C(O)/C=C/c1coc2ccccc2c1=O	7%	x	-2%
Clc1cc(Cl)cc(C2=N[C@@H](Cc3ccccc3)CO2)c1	-6%	x	-2%
COc1ccc(NC(=O)Cc2nnc(SCC(=O)Nc3cc(C)ccc3OC)n2C)cc1	-4%	17	-11%
COc1ccccc1N1CCN(CCn2c(=O)c3c(c4ccccc4n3C)n(C)c2=O)CC1	15%	x	x
CCN1C/C(=N\S(=O)(=O)/N=C2\CN(CC)C(=O)N2CC)N(CC)C1=O	2%	x	x
CCOc1ccccc1OCCCNCc1ccco1	u	x	2%
N#Cc1c(-c2ccccc2Cl)cc(-c2ccccc2)nc1Br	-1%	x	25µM*
COc1ccc(-n2c(C)cc(C)c(C(C)=O)c2=S)cc1	-6%	x	2%
CC(=O)NC1C(=O)N=C(SCC(=O)Nc2cccc(Cl)c2)NC1=O (stereo unspecified)	28µM*	x	x
Cc1cc(NC(=O)CSc2nnc(CNc3ccc(F)cc3)n2C2CCCCC2)no1	3%	u	-16%
CN(C)C(=O)/C(=C/c1cn(-c2ccccc2)nc1-c1cccc([N+](=O)[O-])c1)NC(=O)c1ccccc1	u	-4	-5%
O=[N+]([O-])c1ccc(CCNc2cccc3ccccc23)c([N+](=O)[O-])c1	u	-8	-20%
COc1ccc(CC(=O)Oc2cc(C)[nH]c(=O)c2[N+](=O)[O-])cc1	-9%	x	-8%
C=CCNC(=S)/C(=C(\[O-])c1ccc(Cl)cc1)[n+]1ccccc1	14µM*	x	x
CC(C)(C)C(=O)Oc1cc(N)n(S(=O)(=O)c2ccc(F)cc2)n1	7%	-4	-10%
FC(F)(F)c1ccccc1NC(=S)N1CCCC1	1%	x	x
COC(=O)c1ccc(NC(=O)CSc2nnc(-c3ccncc3)n2N)cc1	25µM*	u	-26%
O=C(NC1CCCCCCC1)c1ccc2c(c1)OCO2	-1%	10	16µM*
CC(C)=CCCC(C)CN1CCC(N2CCC(C(=O)N3CCCC3)CC2)CC1 (stereo unspecified)	11%	x	x
CN(C(=O)COc1ccccc1C(=O)NCCOc1ccccc1)c1ccccc1	6%	x	-3%
O=S(=O)(NC1CCCCC1Oc1ccccc1)c1ccccc1 (stereo unspecified)	16µM*	-4	-11%
CCn1c(SCC(=O)Nc2ccc(C(C)=O)cc2)nc2ccccc21	-2%	26	-23%
N#Cc1c(Cl)nc(SCc2ccccc2)nc1-c1ccccc1	32µM*	u	2.8µM*
CCOc1cccc(N2C(=O)CC(N3CCN(c4nc5ccccc5s4)CC3)C2=O)c1 (stereo unspecified)	-13%	16	-4%
O=C(NC(=S)NCc1ccccc1)c1ccc2c(c1)OCO2	u	-9	-15%
SMILES	ALDH1A1 block	IMPase cell inh	HPGD block
O=C1C=CC(=O)N1CCNc1ncc(C(F)(F)F)cc1Cl	0.63µM*	x	x
COc1ccc(C2C(C#N)=C(C)NC3=C2C(=O)c2ccccc23)cc1 (stereo unspecified)	u	-23	-20%
COc1ccc(CNc2cc(-c3ccccc3Cl)ncn2)c(OC)c1	-11%	x	x
O=C(CCNc1cccc(Cl)c1)c1cccs1	1.3µM*	10	-12%
COc1cc(/C=N/NC(=O)c2cccc(NC(=O)c3ccccc3Cl)c2)ccc1O	13µM*	x	x
N#C/C(=C\c1ccc(O)c(O)c1)C(=O)NCCCCc1ccccc1	u	2	8.9µM*
Cc1ccccc1NC(=O)C1CCN(C(=O)c2ccc(F)cc2)CC1	x	0	x
O=C(NCCCN1CCCCCC1)[C@@H](c1ccccc1)C1CCCCC1	4%	5	3%
Cc1ccc(C)c(S(=O)(=O)N2C(=S)NC(=O)C2C(C)C)c1 (stereo unspecified)	u	0	-19%
COc1ccc(C(=O)N2CCC3(CCCN(c4ccccc4)C3)CC2)cc1	u	x	-7%
COc1ccc(NC(=O)CN2CCN(CC(=O)Nc3ccccc3F)CC2)cc1OC	22µM*	u	-9%
O=C(Cc1ccc(Cl)cc1)Nc1cccc(S(=O)(=O)Nc2ccccc2F)c1	4%	x	-6%
COc1cc(C=NCC2OCCc3ccccc32)cc(OC)c1 (stereo unspecified)	22µM*	x	-2%
COc1ccc(-c2nc3n(n2)C(c2ccccc2F)C(C(=O)Nc2cccnc2)=C(C)N3)cc1OC (stereo unspecified)	x	14	x
Cc1ccc(Cn2c(Cc3ccccc3)nc3ccccc32)cc1	4%	9	-6%
Cc1cccc(OCCNC(=O)c2cncc(Br)c2)c1	u	x	0%
CCOc1ccc(-n2c(=O)c3c4c(sc3n(CC(=O)NCc3ccco3)c2=O)CCC4)cc1	10%	2	-4%
Cn1cccc1Cc1nnc(SCC(=O)Nc2cccc(F)c2)n1CCc1ccccc1	u	16	-11%
